In the supplement of paper PMC8728848:
Shown is part of a subset that was picked to be rich in the strongest signals.

What was measured:
Test in all cases: glycan array binding signal (z-score within array); higher = stronger binding
Conditions in all cases: glycan notation: IUPAC condensed, linker removed
[1] = target: Fuc(a1-2)Gal(b1-4)GlcNAc(b1-3)[Fuc(a1-3)[Gal(b1-4)]GlcNAc(b1-6)]Gal(b1-4)Glc
Method in brief: (§1)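 Glycan array data came from 3228 arrays in the Consortium for Functional Glycomics database, and only arrays with an available protein sequence were kept. Glycan names were put into IUPAC-condensed notation, and columns mapping to the same glycan were averaged. The binding signal is a within-array Z-score, averaged across arrays of one protein sequence run at different concentrations or buffers and across linkers. A negative Z-score can be read as non-binding.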

[2] = target: Fuc(a1-2)[Gal(a1-3)]Gal(b1-3)GlcNAc(b1-3)GalNAc
Method in brief: as §1

[3] = target: Fuc(a1-2)[GalNAc(a1-3)]Gal(b1-3)GalNAc(b1-3)Gal(a1-4)Gal(b1-4)Glc
Method in brief: as §1

[4] = target: Fuc(a1-2)[GalNAc(a1-3)]Gal(b1-3)GlcNAc(b1-6)GalNAc
Method in brief: as §1

[5] = target: Fuc(a1-2)[GalNAc(a1-3)]Gal(b1-4)GlcNAc(b1-2)Man(a1-3)[Fuc(a1-2)[GalNAc(a1-3)]Gal(b1-4)GlcNAc(b1-2)Man(a1-6)]Man(b1-4)GlcNAc(b1-4)GlcNAc
Method in brief: as §1

[6] = target: Fuc(a1-2)[GalNAc(a1-3)]Gal(b1-4)GlcNAc(b1-2)Man(a1-3)[Fuc(a1-2)[GalNAc(a1-3)]Gal(b1-4)GlcNAc(b1-2)Man(a1-6)]Man(b1-4)GlcNAc(b1-4)[Fuc(a1-6)]GlcNAc
Method in brief: as §1

[7] = target: Fuc(a1-3)[Gal(b1-4)]GlcNAc(b1-2)Man(a1-3)[Fuc(a1-3)[Gal(b1-4)]GlcNAc(b1-2)Man(a1-6)]Man(b1-4)GlcNAc(b1-4)GlcNAc
Method in brief: as §1

Fuc(a1-4)GlcNAc = target: Fuc(a1-4)GlcNAc
Method in brief: as §1

Gal(a1-2)Gal = target: Gal(a1-2)Gal
Method in brief: as §1

Gal(a1-3)Gal = target: Gal(a1-3)Gal
Method in brief: as §1

[8] = target: Gal(a1-3)Gal(b1-3)GlcNAc(b1-6)GalNAc
Method in brief: as §1

[9] = target: Gal(a1-3)Gal(b1-4)GlcNAc(b1-2)Man(a1-3)[Gal(a1-3)Gal(b1-4)GlcNAc(b1-2)Man(a1-6)]Man(b1-4)GlcNAc(b1-4)GlcNAc
Method in brief: as §1

[10] = target: Gal(a1-3)Gal(b1-4)[Fuc(a1-3)]GlcNAc
Method in brief: as §1

[11] = target: Gal(a1-3)Gal(b1-4)[Fuc(a1-3)]GlcNAc(b1-2)Man(a1-3)[Gal(a1-3)Gal(b1-4)[Fuc(a1-3)]GlcNAc(b1-2)Man(a1-6)]Man(b1-4)GlcNAc(b1-4)GlcNAc
Method in brief: as §1

Gal(a1-3)GalNAc = target: Gal(a1-3)GalNAc
Method in brief: as §1

[12] = target: Gal(a1-3)[Gal(a1-4)]Gal(b1-4)GlcNAc
Method in brief: as §1

[13] = target: Gal(a1-4)Gal(b1-3)GlcNAc(b1-2)Man(a1-3)[Gal(a1-4)Gal(b1-3)GlcNAc(b1-2)Man(a1-6)]Man(b1-4)GlcNAc(b1-4)GlcNAc
Method in brief: as §1

Gal(b1-3)Gal = target: Gal(b1-3)Gal
Method in brief: as §1

[14] = target: Gal(b1-3)GalNAc(a1-3)[Fuc(a1-2)]Gal(b1-4)GlcNAc
Method in brief: as §1

[15] = target: Gal(b1-3)GlcNAc(b1-2)[Gal(b1-3)GlcNAc(b1-6)]Man(a1-6)[Gal(b1-3)GlcNAc(b1-2)Man(a1-3)]Man(b1-4)GlcNAc(b1-4)GlcNAc
Method in brief: as §1

[16] = target: Gal(b1-3)GlcNAc(b1-3)Gal(b1-4)GlcNAc(b1-2)Man(a1-3)[Gal(b1-3)GlcNAc(b1-3)Gal(b1-4)GlcNAc(b1-2)Man(a1-6)]Man(b1-4)GlcNAc(b1-4)GlcNAc
Method in brief: as §1

[17] = target: Gal(b1-3)[Fuc(a1-4)]GlcNAc(b1-6)GalNAc
Method in brief: as §1

[18] = target: Gal(b1-4)GlcNAc(b1-2)Man(a1-3)[Gal(b1-4)GlcNAc(b1-2)Man(a1-6)]Man(b1-4)GlcNAc(b1-4)GlcNAc
Method in brief: as §1

[19] = target: Gal(b1-4)GlcNAc(b1-2)Man(a1-3)[Gal(b1-4)GlcNAc(b1-2)Man(a1-6)][Gal(b1-4)GlcNAc(b1-4)]Man(b1-4)GlcNAc(b1-4)[Fuc(a1-6)]GlcNAc
Method in brief: as §1

[20] = target: Gal(b1-4)GlcNAc(b1-2)[Gal(b1-4)GlcNAc(b1-6)]Man(a1-6)[Gal(b1-4)GlcNAc(b1-2)Man(a1-3)]Man(b1-4)GlcNAc(b1-4)[Fuc(a1-6)]GlcNAc
Method in brief: as §1

[21] = target: Gal(b1-4)GlcNAc(b1-3)Gal(b1-3)GlcNAc
Method in brief: as §1

[22] = target: Gal(b1-4)GlcNAc(b1-3)Gal(b1-4)GlcNAc(b1-2)Man(a1-3)[Gal(b1-4)GlcNAc(b1-3)Gal(b1-4)GlcNAc(b1-2)Man(a1-6)]Man(b1-4)GlcNAc(b1-4)GlcNAc
Method in brief: as §1

[23] = target: Gal(b1-4)GlcNAc(b1-3)Gal(b1-4)GlcNAc(b1-3)Gal(b1-4)GlcNAc
Method in brief: as §1

[24] = target: Gal(b1-4)GlcNAc(b1-3)Gal(b1-4)GlcNAc(b1-3)Gal(b1-4)GlcNAc(b1-2)Man(a1-3)[Gal(b1-4)GlcNAc(b1-3)Gal(b1-4)GlcNAc(b1-3)Gal(b1-4)GlcNAc(b1-2)Man(a1-6)]Man(b1-4)GlcNAc(b1-4)GlcNAc
Method in brief: as §1

[25] = target: Gal(b1-4)GlcNAc(b1-3)Gal(b1-4)GlcNAc(b1-3)Gal(b1-4)GlcNAc(b1-2)[Gal(b1-4)GlcNAc(b1-3)Gal(b1-4)GlcNAc(b1-3)Gal(b1-4)GlcNAc(b1-6)]Man(a1-6)[Gal(b1-4)GlcNAc(b1-3)Gal(b1-4)GlcNAc(b1-3)Gal(b1-4)GlcNAc(b1-2)Man(a1-3)]Man(b1-4)GlcNAc(b1-4)[Fuc(a1-6)]GlcNAc
Method in brief: as §1

B1: SP16664B-bot-474-25-474 (Bacteroides ovatus) (protein)
chain: CEEDIEIGNKIDESSYLASTQLSGLLLDENTNKNSSVIELRNNEYSTNVVFRLSKLPQKGVDVQIAVEESYAAIYNTIHETDFEVFPAANVKIANNGTFVLAPDDKVTPSVKVTLTAFDGMEEDKTYIVPLTVTSSTEGVTFTETSKHMVLLVQDYRNKPNTNKGEDAVQTVLYFEVNDTNPLNALEFLTESGKYFFDHIVLFAANINWDPEKQRVYLANNENVQFLLDNNDKYLQPLRKAGMKIIISILGNHDEAGVAQLSDMGAREFARELAAYCRAYNLDGVAFDDEYSNSPDLSNPWLASPSAYAGSRLMYECKAVMPEKIVSLYNLGNMYSSSLQVIDGIEPGQYCDYAVADYGGAAGPGTGMTLKQCAGMSIELRRGSGNSSESTARSRKEAGYGYYMFFALDPSLYGSQVYRCQSVCKGLYDETLVYPSYYYKKNSTEREAIN
[1]
  glycan array binding signal (z-score): -0.136
[2]
  glycan array binding signal (z-score): -0.535
[3]
  glycan array binding signal (z-score): -0.296
[4]
  glycan array binding signal (z-score): -0.622
[5]
  glycan array binding signal (z-score): 0.635
[6]
  glycan array binding signal (z-score): 1.16
[7]
  glycan array binding signal (z-score): 2.22
Fuc(a1-4)GlcNAc
  glycan array binding signal (z-score): 2.34
Gal(a1-2)Gal
  glycan array binding signal (z-score): 0.194
Gal(a1-3)Gal
  glycan array binding signal (z-score): -0.094
[8]
  glycan array binding signal (z-score): 0.049
[9]
  glycan array binding signal (z-score): 2.23
[10]
  glycan array binding signal (z-score): -0.366
[11]
  glycan array binding signal (z-score): 1.65
Gal(a1-3)GalNAc
  glycan array binding signal (z-score): -0.504
[12]
  glycan array binding signal (z-score): -0.405
[13]
  glycan array binding signal (z-score): 1.04
Gal(b1-3)Gal
  glycan array binding signal (z-score): -0.262
[14]
  glycan array binding signal (z-score): -0.291
[15]
  glycan array binding signal (z-score): 0.525
[16]
  glycan array binding signal (z-score): -0.246
[17]
  glycan array binding signal (z-score): 0.134
[18]
  glycan array binding signal (z-score): -0.21
[19]
  glycan array binding signal (z-score): -0.39
[20]
  glycan array binding signal (z-score): -0.218
[21]
  glycan array binding signal (z-score): -0.433
[22]
  glycan array binding signal (z-score): 1.81
[23]
  glycan array binding signal (z-score): -0.33
[24]
  glycan array binding signal (z-score): 1.88
[25]
  glycan array binding signal (z-score): 2.21
